Assay results from the supplement of paper PMC10849652.
Targets with a hit are over-represented here; the source holds about 8,800 in all. About 0.5% of all pairs of compound and target were hits. A number with no mark means an inactive call.

Columns and labels:
Assay in all cases: log2 fold change, soluble protein after heating vs DMSO (PISA); higher = thermal stabilisation; K562 lysate, 10 uM; active = over 0.2 and 3.5 SD of the protein, either way, in both replicates (recomputed)
vemurafenib = compound: CCCS(=O)(=O)Nc1ccc(F)c(C(=O)c2c[nH]c3ncc(-c4ccc(Cl)cc4)cc23)c1F [vemurafenib]
In short: (§1)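 K562 pellets were dounce-homogenised in PBS pH 7.4 containing 1 mM MgCl2, and the crude extract, at 1 mg/mL protein, was exposed to 10 μM compound for 30 min. Aliquots were heated for 3 min across 48°C-58°C, pooled, brought to 0.5% NP-40 at 4°C and spun at 21,000xg for 90 min, with the supernatant taken as soluble protein. TMTpro 16plex LC-MS/MS with equalised channel sums quantified that protein. Values are log-two fold changes in thermal stability relative to solvent controls, taken from duplicates.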

[1] = compound: CCCS(=O)(=O)Nc1ccc(F)c(C(=O)c2c[nH]c3ncc(Cl)cc23)c1F
In short: as §1

barasertib = compound: CCN(CCCOc1ccc2c(Nc3cc(CC(=O)Nc4cccc(F)c4)[nH]n3)ncnc2c1)CCOP(=O)(O)O [barasertib]
In short: as §1

[2] = compound: CC[C@@H]1C(=O)N(C)c2cnc(Nc3ccc(C(=O)NC4CCN(C)CC4)cc3OC)nc2N1C1CCCC1
In short: as §1

volasertib = compound: CC[C@@H]1C(=O)N(C)c2cnc(Nc3ccc(C(=O)N[C@H]4CC[C@H](N5CCN(CC6CC6)CC5)CC4)cc3OC)nc2N1C(C)C [volasertib]
In short: as §1

[3] = compound: CCn1c(C(=O)N(C2CC2)C2CC2)cc2c3c(ncn3C)c(Nc3cc(C)n(C)n3)nc21
In short: as §1

[4] = compound: CCn1cc(-c2ccnc3[nH]c(-c4cccc(CN(C)C)c4)cc23)c(-c2ccc(NC(=O)N(C)C)cc2)n1
In short: as §1

[5] = compound: CN1CCC(CNc2ccc3ncc(-c4cccc(OC(F)(F)F)c4)n3n2)CC1
In short: as §1

saracatinib = compound: CN1CCN(CCOc2cc(OC3CCOCC3)c3c(Nc4c(Cl)ccc5c4OCO5)ncnc3c2)CC1 [saracatinib]
In short: as §1

sotrastaurin = compound: CN1CCN(c2nc(C3=C(c4c[nH]c5ccccc45)C(=O)NC3=O)c3ccccc3n2)CC1 [sotrastaurin]
In short: as §1

UniProt Q96B23, sequence (Q96B23 whole entry, looked up): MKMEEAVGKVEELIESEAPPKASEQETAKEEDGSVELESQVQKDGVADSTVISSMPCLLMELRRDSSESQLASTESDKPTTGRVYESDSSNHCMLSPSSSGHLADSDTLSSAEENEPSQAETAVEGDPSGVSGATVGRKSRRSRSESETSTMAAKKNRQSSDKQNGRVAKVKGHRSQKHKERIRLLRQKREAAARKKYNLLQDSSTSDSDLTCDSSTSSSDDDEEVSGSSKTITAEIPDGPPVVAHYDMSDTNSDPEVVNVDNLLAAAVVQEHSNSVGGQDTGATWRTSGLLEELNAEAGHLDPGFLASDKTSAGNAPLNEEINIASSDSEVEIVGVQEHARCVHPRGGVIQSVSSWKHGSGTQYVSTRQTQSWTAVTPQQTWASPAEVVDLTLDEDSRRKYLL
UniProt P21953, sequence (P21953 whole entry, looked up): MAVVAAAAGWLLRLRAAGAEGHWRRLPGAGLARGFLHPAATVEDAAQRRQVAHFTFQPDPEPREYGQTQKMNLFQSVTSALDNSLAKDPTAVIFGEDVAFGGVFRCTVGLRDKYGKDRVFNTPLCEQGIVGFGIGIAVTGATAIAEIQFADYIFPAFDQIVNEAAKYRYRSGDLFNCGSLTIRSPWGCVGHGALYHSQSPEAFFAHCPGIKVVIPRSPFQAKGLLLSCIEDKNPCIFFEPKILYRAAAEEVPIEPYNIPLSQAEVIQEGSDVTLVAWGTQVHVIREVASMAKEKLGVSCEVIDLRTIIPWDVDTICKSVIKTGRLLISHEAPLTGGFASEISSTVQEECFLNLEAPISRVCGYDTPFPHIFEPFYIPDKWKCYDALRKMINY
UniProt Q92879, sequence (Q92879 whole entry, looked up): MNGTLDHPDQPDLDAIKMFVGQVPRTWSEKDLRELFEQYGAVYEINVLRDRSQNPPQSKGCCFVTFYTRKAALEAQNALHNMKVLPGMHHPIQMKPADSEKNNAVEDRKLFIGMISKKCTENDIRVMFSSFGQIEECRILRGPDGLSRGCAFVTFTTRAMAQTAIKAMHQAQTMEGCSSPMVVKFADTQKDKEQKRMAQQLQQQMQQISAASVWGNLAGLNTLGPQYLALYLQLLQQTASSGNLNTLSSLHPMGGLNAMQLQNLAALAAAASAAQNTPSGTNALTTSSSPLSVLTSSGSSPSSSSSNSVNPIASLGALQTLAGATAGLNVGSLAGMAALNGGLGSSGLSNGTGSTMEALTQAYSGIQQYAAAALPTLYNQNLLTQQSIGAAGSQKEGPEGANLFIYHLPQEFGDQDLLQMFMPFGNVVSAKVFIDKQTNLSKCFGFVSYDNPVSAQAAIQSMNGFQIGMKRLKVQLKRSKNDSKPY
UniProt Q13825, sequence (Q13825 whole entry, looked up): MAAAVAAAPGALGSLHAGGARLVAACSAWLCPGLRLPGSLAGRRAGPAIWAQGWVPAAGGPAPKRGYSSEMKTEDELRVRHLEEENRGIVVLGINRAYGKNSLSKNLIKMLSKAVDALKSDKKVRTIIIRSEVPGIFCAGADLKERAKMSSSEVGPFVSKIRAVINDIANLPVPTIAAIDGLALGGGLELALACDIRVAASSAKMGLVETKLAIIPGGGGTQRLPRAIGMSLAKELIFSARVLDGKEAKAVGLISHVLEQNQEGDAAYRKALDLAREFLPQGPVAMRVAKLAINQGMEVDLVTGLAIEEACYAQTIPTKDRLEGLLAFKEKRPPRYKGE
UniProt Q8NBU5, sequence (Q8NBU5 whole entry, looked up): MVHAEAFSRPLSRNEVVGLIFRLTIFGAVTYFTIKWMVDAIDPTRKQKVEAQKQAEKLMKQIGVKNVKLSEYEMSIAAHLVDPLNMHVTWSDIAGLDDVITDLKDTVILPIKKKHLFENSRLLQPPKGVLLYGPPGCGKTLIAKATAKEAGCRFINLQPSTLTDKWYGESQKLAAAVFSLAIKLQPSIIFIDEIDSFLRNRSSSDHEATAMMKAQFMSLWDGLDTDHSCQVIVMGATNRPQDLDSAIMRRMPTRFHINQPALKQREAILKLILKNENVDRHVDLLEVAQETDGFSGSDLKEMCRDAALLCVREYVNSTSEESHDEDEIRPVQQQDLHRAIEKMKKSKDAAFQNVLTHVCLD
UniProt P15313, sequence (P15313 whole entry, looked up): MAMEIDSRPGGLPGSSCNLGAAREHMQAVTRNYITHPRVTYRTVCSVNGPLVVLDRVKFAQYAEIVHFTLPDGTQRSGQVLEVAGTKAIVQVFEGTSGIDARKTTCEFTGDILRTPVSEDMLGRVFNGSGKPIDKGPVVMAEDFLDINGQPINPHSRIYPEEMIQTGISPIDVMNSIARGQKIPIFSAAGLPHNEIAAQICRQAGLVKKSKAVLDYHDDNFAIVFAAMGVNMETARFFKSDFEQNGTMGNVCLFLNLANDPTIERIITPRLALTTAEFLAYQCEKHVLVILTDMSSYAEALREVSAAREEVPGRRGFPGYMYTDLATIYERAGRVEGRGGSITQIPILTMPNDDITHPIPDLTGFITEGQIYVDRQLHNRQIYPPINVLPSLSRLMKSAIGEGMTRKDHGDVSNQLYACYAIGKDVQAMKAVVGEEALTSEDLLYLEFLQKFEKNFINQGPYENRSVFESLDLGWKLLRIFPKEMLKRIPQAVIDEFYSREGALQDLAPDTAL
UniProt O95429, sequence (O95429 whole entry, looked up): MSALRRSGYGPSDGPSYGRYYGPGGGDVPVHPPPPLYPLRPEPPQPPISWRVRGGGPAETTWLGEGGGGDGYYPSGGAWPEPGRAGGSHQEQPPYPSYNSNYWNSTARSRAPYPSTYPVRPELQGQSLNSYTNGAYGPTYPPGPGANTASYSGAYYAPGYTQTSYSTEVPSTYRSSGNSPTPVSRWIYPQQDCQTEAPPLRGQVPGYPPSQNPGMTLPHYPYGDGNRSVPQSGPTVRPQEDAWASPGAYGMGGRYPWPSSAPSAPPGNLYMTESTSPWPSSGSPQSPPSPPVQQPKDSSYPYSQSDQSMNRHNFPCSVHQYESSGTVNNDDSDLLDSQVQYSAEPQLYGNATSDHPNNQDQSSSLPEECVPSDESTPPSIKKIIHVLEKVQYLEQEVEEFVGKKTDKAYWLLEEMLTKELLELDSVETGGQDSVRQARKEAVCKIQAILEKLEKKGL
UniProt O60826, sequence (O60826 whole entry, looked up): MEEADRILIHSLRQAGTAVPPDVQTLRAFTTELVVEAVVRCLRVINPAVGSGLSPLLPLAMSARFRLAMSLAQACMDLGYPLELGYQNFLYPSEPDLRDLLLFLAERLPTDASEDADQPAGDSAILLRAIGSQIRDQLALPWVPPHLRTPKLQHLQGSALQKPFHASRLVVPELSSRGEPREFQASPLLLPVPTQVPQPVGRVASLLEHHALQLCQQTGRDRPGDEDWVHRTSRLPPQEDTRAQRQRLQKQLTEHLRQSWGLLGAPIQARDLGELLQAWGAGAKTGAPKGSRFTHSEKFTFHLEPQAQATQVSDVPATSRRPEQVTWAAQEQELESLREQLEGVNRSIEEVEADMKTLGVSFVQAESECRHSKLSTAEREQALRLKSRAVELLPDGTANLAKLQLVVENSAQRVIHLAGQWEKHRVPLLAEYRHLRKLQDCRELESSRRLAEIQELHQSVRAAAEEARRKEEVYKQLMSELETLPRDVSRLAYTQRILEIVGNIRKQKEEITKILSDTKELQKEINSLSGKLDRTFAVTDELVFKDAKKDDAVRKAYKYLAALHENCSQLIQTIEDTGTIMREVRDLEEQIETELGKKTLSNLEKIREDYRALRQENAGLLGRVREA
UniProt P55212, sequence (P55212 whole entry, looked up): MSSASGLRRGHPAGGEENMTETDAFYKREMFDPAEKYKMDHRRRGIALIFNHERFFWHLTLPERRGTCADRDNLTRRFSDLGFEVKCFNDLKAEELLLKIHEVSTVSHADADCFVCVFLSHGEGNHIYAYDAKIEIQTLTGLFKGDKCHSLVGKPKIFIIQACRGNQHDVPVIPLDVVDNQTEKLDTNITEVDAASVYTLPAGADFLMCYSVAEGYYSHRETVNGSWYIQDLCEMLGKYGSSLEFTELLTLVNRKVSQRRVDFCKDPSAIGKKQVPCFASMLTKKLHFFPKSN
UniProt P15056, sequence (P15056 whole entry, looked up): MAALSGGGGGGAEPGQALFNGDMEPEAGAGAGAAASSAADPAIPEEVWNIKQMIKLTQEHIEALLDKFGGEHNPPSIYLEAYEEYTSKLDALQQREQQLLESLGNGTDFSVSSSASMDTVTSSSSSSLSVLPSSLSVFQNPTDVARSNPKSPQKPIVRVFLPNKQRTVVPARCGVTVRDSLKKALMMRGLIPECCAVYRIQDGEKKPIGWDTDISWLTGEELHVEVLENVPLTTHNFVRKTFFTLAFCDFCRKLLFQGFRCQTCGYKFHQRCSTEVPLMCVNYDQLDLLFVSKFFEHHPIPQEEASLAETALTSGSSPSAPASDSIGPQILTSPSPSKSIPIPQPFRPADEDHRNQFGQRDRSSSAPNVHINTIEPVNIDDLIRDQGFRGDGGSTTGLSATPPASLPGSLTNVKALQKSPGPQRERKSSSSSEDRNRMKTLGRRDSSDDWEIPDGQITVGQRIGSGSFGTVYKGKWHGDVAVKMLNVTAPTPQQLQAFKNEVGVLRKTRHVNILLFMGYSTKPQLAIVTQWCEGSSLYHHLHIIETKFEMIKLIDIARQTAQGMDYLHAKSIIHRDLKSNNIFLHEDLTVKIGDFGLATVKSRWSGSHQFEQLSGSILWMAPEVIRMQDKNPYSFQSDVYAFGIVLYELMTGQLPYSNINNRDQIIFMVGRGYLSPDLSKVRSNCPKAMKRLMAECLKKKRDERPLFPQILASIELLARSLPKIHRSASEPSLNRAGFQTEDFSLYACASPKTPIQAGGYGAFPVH
UniProt P18859, sequence (P18859 whole entry, looked up): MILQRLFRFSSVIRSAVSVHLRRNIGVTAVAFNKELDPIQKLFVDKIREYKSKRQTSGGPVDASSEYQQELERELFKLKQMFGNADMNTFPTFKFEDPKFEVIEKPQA

| Target | log2 fold change (vemurafenib) | log2 fold change [1] | log2 fold change (barasertib) | log2 fold change [2] | log2 fold change (volasertib) | log2 fold change [3] | log2 fold change [4] | log2 fold change [5] | log2 fold change (saracatinib) | log2 fold change (sotrastaurin) |
| --- | --- | --- | --- | --- | --- | --- | --- | --- | --- | --- |
| AUH (UniProt Q13825) | 0.083 | -0.009 | 0.004 | 0.042 | -0.093 | 0 | 0.1 | 0 | -0.101 | 0.047 |
| CHD5 (UniProt Q8TDI0) | -0.034 | 0.022 | 0.034 | 0.165 | -0.028 | -0.026 | 0.051 | -0.019 | 0.026 | 0.026 |
| ATAD1 (UniProt Q8NBU5) | 0.052 | -0.072 | -0.008 | 0.024 | -0.018 | -0.041 | -0.04 | -0.03 | -0.031 | 0.06 |
| CHCHD1 (UniProt Q96BP2) | 0.157 | -0.025 | -0.002 | 0.028 | -0.001 | -0.075 | 1.08 (active) | -0.338 | 0.032 | 0.16 |
| ATP6V1B1 (UniProt P15313) | -0.009 | -0.013 | -0.012 | 0.016 | 0.03 | 0.006 | -0.288 (active) | 0.158 | -0.006 | 0.006 |
| C18orf25 isoform 2 (UniProt Q96B23) | -0.01 | 0.027 | -0.034 | 0.067 | -0.021 | -0.047 | -0.234 | 0.037 | -0.037 |  |
| CCDC22 (UniProt O60826) | -0.054 | 0.026 | 0.052 | -0.053 | -0.013 | 0.026 | -0.027 | -0.01 | 0.01 | 0.028 |
| CHD1L (UniProt Q86WJ1) | 0.033 | 0.011 | 0.062 | -0.029 | -0.09 | 0.024 | -0.053 | -0.054 | 0 | -0.001 |
| ATP5PF isoform 2 (UniProt P18859) | 0.083 | -0.023 | 0.064 | 0.076 | 0.133 | 0.076 | 0.663 (active) | -0.205 | -0.024 | -0.067 |
| CELF1 isoform 4 (UniProt Q92879) | 0.024 | 0.014 | 0.03 | -0.044 | -0.133 | 0.012 | 0.08 | -0.08 | 0.035 | 0.054 |
| BORCS5 (UniProt Q969J3) | 0.044 | 0.005 | 0.201 (active) | 0.057 | 0.027 | -0.01 | 0.075 | -0.055 | 0.013 | 0.017 |
| BAG4 (UniProt O95429) | -0.055 | 0 | 0.048 | 0.004 | -0.003 | 0.036 | -0.037 | 0.102 | 0.018 | -0.043 |
| BCKDHB (UniProt P21953) | 0.068 | 0.032 | 0.065 | -0.102 | -0.079 | -0.064 | 0.022 | -0.02 | -0.012 | 0.129 |
| BRAF (UniProt P15056) | 1.03 (active) | 0.765 (active) | 0.012 | -0.069 | -0.044 | -0.023 | -0.11 | 0.037 | 0.017 | -0.025 |
| CASP6 (UniProt P55212) | 0.006 | -0.012 | -0.071 | 0.018 | -0.017 | 0.025 | 0.242 | 0.013 | -0.004 | -0.016 |
